Bioassay records deposited in PubChem by National Center for Advancing Translational Sciences (NCATS).
HT1080-NT tox: kills 2HG-producing HT-1080-NT fibrosarcoma cells. HT-1080-NT fibrosarcoma viability, CellTiter-Glo ATP luminescence, 48 h. Potency, µM (doses to about 46.1 µM), inactives show at the highest dose activity, negative = less viability, actives largely listed as cytotoxic. 1.6% of 360,000 active;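 further: NT is the 2HG producing partner of a matched IDH1 knockdown line; potency means the concentration at half of the fitted maximal effect; 0% = DMSO-treated cells and -100% = media-only wells without cells; nearly all actives have a fitted effect of over 55% in size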
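A 48-hour cytotoxicity screen used HT-1080-NT cells plated 2 hours before compound delivery. ATP-based CellTiter-Glo luminescence measured viability, normalized to DMSO and no-cell controls.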
IL-1B inflam inh: inhibitors of inflammasome signaling (IL-1 beta secretion) | THP-1 LPS/ATP IL-1B secretion, AlphaLISA, 16 h; active compounds read low | activity change, % at 57.5 µM | 4.7% of 360,000 active; in the data active means activity change below about -50%; inconclusive means mostly about -30% to -49%
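Secreted IL-1B measured by AlphaLISA bead assay after 16 h compound exposure of THP-1 cells; compounds (final up to 57.5 uM) added 1 h before LPS (250 ng/mL) and ATP (1.25 mM) stimulation; lower signal means less secretion.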
HT1080 IDH1KD tx: HT-1080 IDH1 knockdown cell toxicity (counter line). HT-1080 IDH1 knockdown viability, ATP luminescence, 48 h. 2% of 360,000 active. AID 686971. Potency, µM (titrated, usually from 46.1 µM), inactives show at the highest dose activity, negative = toxicity, hits mostly cytotoxic;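 further: potency means the concentration at half of the fitted maximal effect; 0% = DMSO wells and -100% = cell-free medium wells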
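Knockdown cells (IDH1KD HT-1080) received compounds 2 h after plating at 750 cells/well and were kept 48 h at 37 °C in 5% FBS RPMI. A CellTiter-Glo luminescence read gave % activity for curve fitting.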
ELG1 DNA repair: ELG1-dependent DNA repair inhibition; HEK293T ELG1-luciferase reporter, luminescence, 16 h; DNA damage induced by 5-fluorouridine; Potency, µM (titrated, usually from 46.1 µM), inactives show at the top dose activity change, negative = inhibition, hits mostly inhibitors; 2.3% of 330,000 active; AID 504467; further: potency means the concentration at half of the fitted maximal effect; nearly all actives have a fitted effect of over 55% in size
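Cells (2,000 per well) received 5-fluorouridine plus test compound or DMSO and were incubated 16 hr at 37 °C, 5% CO2. Luciferase activity was read by luminescence 30 min after ONE-Glo addition; signal suppression marked inhibition of damage-induced ELG1 function.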
TDP1 cell noCPT: qHTS for Inhibitors of human tyrosyl-DNA phosphodiesterase 1 (TDP1): qHTS in cells in absence of CPT | AID 686978, 2013 | DT40 Tdp1-/- hTDP1 cells, no CPT, ATP luminescence, 48 h | Potency, µM (titrated, usually from 46.2 µM), for the others: at the top dose activity change, negative = growth inhibition, hits mostly inhibitors | 15% of 420,000 active; further: potency means the concentration at half of the fitted maximal effect; nearly all actives have a fitted effect of over 55% in size
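Chicken DT40 Tdp1-/- cells complemented with human TDP1, screened without camptothecin (DMSO vehicle only), 400 cells/well. Compounds pin-transferred, cells incubated at 37 °C for at least 48 hr. Growth read as ATP-dependent luminescence (CellTiter-Glo, 30 min at RT).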
DT40 TDP1 CPT: DT40-hTDP1 cell growth loss with CPT | chicken DT40 Tdp1-/-;hTDP1 cells + 20 nM CPT, ATP luminescence, 48 h | Potency, µM (series often up to 46.2 µM), inactives show top-dose activity change, negative = growth inhibition, usual class: inhibitors | 12% of 420,000 active; further: potency means the concentration at half of the fitted maximal effect; nearly all actives have a fitted effect of over 55% in size
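Chicken DT40 Tdp1-/- cells complemented with human TDP1, 400 cells/well, exposed to compounds plus 20 nM camptothecin for at least 48 h at 37 C; viability read as ATP content by CellTiter-Glo luminescence.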
* marks the source's active call; other numbers are inactive results; [ ] = another dose, or the depositor's remark. In the library only some 19% were active in any assay of this set; here they are far more common. Unless noted, the call rests on the fitted dose curve; in most records, active means well fitted curve in the direction sought with a large enough effect; inconclusive means small, poorly fitted or top-dose-only effect, or another doubt; inactive means no such curve, though single readings can be large; an effect the other way counts as inactive or inconclusive. Unless noted, on the % scale 0 is the no-effect control and ±100 the full control effect.

How did CN1CCC[C@@H]1CCNC(=O)c1c(-c2ccc3c(c2)OCO3)noc1-c1ccsc1 do in these assays?
HT1080-NT tox: -3.3%; IL-1B inflam inh: -76.4*; HT1080 IDH1KD tx: -0.9%; ELG1 DNA repair: -19.6%; TDP1 cell noCPT: -14.2%; DT40 TDP1 CPT: -14.6%

Results for CCCCN(C)CCNC(=O)c1nn(-c2ccc(OC)c(Cl)c2)c(=O)c2c1c1ccccc1n2C ?
TDP1 cell noCPT: 18.4µM*; DT40 TDP1 CPT: inconclusive

What do the screens show for `CCC(=O)NC(=S)Nc1ccc(N2CCN(C(=O)c3ccc(Cl)cc3)CC2)cc1`?
HT1080-NT tox: -28.9%; IL-1B inflam inh: -9.3; HT1080 IDH1KD tx: -10.4%; ELG1 DNA repair: inconclusive; TDP1 cell noCPT: inconclusive; DT40 TDP1 CPT: 20.6µM*

Results for Cc1oc(-c2ccccc2NC(=O)C2CCC2)nc1CNC(=O)c1ccccn1 ?
TDP1 cell noCPT: -20.9%; DT40 TDP1 CPT: -29.4%

How did CC1c2cc3c(cc2CCN1C(=O)c1ccc(C(F)(F)F)cc1)OCCCO3 (stereo not drawn) do in these assays?
HT1080-NT tox: -8.5%; IL-1B inflam inh: -3.4; HT1080 IDH1KD tx: -5.4%; ELG1 DNA repair: -11.1%; TDP1 cell noCPT: inconclusive; DT40 TDP1 CPT: inconclusive

Results for O=C(Oc1ccccc1F)c1nc(SCc2ccccc2F)ncc1Cl ?
TDP1 cell noCPT: -8.1%; DT40 TDP1 CPT: -6.6%

Results for Cc1ccc(S(=O)(=O)N2CCCCC2CCNC(=O)C(=O)NC2CC2)cc1 (stereo not drawn) ?
HT1080-NT tox: -2.7%; IL-1B inflam inh: 0.0; HT1080 IDH1KD tx: -0.3%; ELG1 DNA repair: -0.5%; TDP1 cell noCPT: inconclusive; DT40 TDP1 CPT: inconclusive

Results for O=C(c1ccc(OC2CCN(Cc3ccccn3)CC2)cc1)N1CCCC(O)C1 (stereo not drawn) ?
HT1080-NT tox: 19.3%; IL-1B inflam inh: inconclusive; HT1080 IDH1KD tx: 11.8%; ELG1 DNA repair: 4.5%; TDP1 cell noCPT: -24.2%; DT40 TDP1 CPT: -5.9%

Results for CC1CCC(N2CCNCC2)CC1 (stereo not drawn) ?
HT1080-NT tox: -0.4%; IL-1B inflam inh: -9.3; HT1080 IDH1KD tx: -1.1%; ELG1 DNA repair: 10.4%; TDP1 cell noCPT: 3.9%; DT40 TDP1 CPT: -3.6%

How did CN(CCc1ccccc1)C(=O)c1ccc(NC(=O)Cc2ccc(NC(=O)C3CCN(S(=O)(=O)c4cccc([N+](=O)[O-])c4)CC3)cc2)cc1 do in these assays?
HT1080-NT tox: inconclusive; IL-1B inflam inh: 36.5; HT1080 IDH1KD tx: -5.9%; TDP1 cell noCPT: 9.2µM*; DT40 TDP1 CPT: inconclusive

How did FC(F)(F)c1ccccc1-c1nccc(-n2ccnc2)n1 do in these assays?
TDP1 cell noCPT: -12.8%; DT40 TDP1 CPT: inconclusive

What do the screens show for `CCOC(=O)[C@]12CCCC=C1N(Cc1ccc(Cl)cc1Cl)C(=O)[C@H](CC(=O)NCCCOC)C2`?
HT1080-NT tox: -14.9%; IL-1B inflam inh: -13.9; HT1080 IDH1KD tx: -28.9%; TDP1 cell noCPT: 16.4µM*; DT40 TDP1 CPT: inconclusive

What do the screens show for `COc1ccc(Cl)cc1NC(=O)c1c(NCc2ccc(C)o2)sc2c1CCC(C)C2` (stereo not drawn)?
TDP1 cell noCPT: 16.4µM*; DT40 TDP1 CPT: inconclusive

What do the screens show for `CCOc1ccc(NC(=O)Cn2cc(C(=O)c3ccc(F)cc3)c(=O)c3cc4c(cc32)OCCO4)cc1`?
TDP1 cell noCPT: -1.7%; DT40 TDP1 CPT: -21.0%

Results for CCCCN(C)C(=O)c1ccc2c(c1)N(Cc1ccc(F)cc1)C(=O)c1ccccc1S2(=O)=O ?
TDP1 cell noCPT: 16.4µM*; DT40 TDP1 CPT: 16.4µM*

Results for O=C(Nc1c(F)cccc1F)c1ccc2c(c1)CCN2S(=O)(=O)c1ccccc1 ?
HT1080-NT tox: -3.8%; IL-1B inflam inh: -66.7*; HT1080 IDH1KD tx: -29.5%; ELG1 DNA repair: inconclusive; TDP1 cell noCPT: -7.2%; DT40 TDP1 CPT: inconclusive

What do the screens show for `Cc1ccc2c(c1)c1c(n2CC(O)Cn2nc(C)c(Br)c2C)CCCC1` (stereo not drawn)?
HT1080-NT tox: inconclusive; IL-1B inflam inh: -21.4; HT1080 IDH1KD tx: inconclusive; ELG1 DNA repair: -19.5%; TDP1 cell noCPT: 16.4µM*; DT40 TDP1 CPT: inconclusive

What do the screens show for `Cn1cnnc1SCC(=O)Nc1ccc2nc(SCc3ccccc3Cl)sc2c1`?
HT1080-NT tox: 1.2%; IL-1B inflam inh: 20.4; HT1080 IDH1KD tx: 2.0%; ELG1 DNA repair: inconclusive; TDP1 cell noCPT: 2.0%; DT40 TDP1 CPT: 13.3%

Results for CC(C)(C)c1ccc(OCC(=O)NNC(=S)NC(=O)c2ccco2)c(Br)c1 ?
HT1080-NT tox: -0.9%; IL-1B inflam inh: 24.0; HT1080 IDH1KD tx: 0.3%; ELG1 DNA repair: -10.5%; TDP1 cell noCPT: 10.3µM*; DT40 TDP1 CPT: 20.6µM*

Results for COc1cc(CNCCO)cc(Br)c1OCc1ccccc1 ?
HT1080-NT tox: -5.7%; IL-1B inflam inh: -1.2; HT1080 IDH1KD tx: -8.8%; ELG1 DNA repair: -42.0%; TDP1 cell noCPT: -23.6%; DT40 TDP1 CPT: -11.2%

How did CCOc1ccc(S(=O)(=O)Nc2ccc3c(c2)CCCN3S(=O)(=O)c2ccc(C)cc2)cc1 do in these assays?
TDP1 cell noCPT: 18.4µM*; DT40 TDP1 CPT: inconclusive

What do the screens show for `Cc1ccsc1C(=O)Nc1ccccc1N1CCCC1`?
HT1080-NT tox: 8.8%; IL-1B inflam inh: -1.3; HT1080 IDH1KD tx: 2.3%; ELG1 DNA repair: 12.7%; TDP1 cell noCPT: 13µM*; DT40 TDP1 CPT: inconclusive
